Only some compounds are listed: those with a hit (about 2.3% of all), similar ones and a draw of the others.
Tau FP inhib = blocks human tau fibril formation measured by polarization | Potency, µM (titrated, usually from 57.7 µM), usual class: inhibitors | 0.39% of 280,000 active | AID 1468 | K18 P301L tau heparin fibrillization, Alexa594 FP, 6 h | P10636; also: nearly all actives have a fitted effect of over 55% in size
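Human K18 P301L fragment (15 uM unlabeled plus 0.24 uM Alexa 594-labeled) in 100 mM sodium acetate pH 7 with compound, aggregation induced by 20 uM heparin for 6 hr at 37 C. ThT (30 uM) added for 1 hr, then Alexa 594 FP read.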
Tau fluor cs = counter-screen for tau fibril formation inhibitors. tau K18 P301L Alexa594 fluorescence, heparin fibrillization. 0.93% of 280,000 active. Potency, µM (top dose mostly 57.7 µM); also: nearly all actives have a fitted effect of over 55% in size
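Human tau K18 P301L (15 uM unlabeled, 0.24 uM Alexa 594-labeled) in 100 mM sodium acetate pH 7 with 20 uM heparin, 6 hr at 37 C. ThT 30 uM added, 1 hr ambient; Alexa 594 FP and total fluorescence read at 555/632 nm.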
Tau fibril ThT = tau fibrillization inhibition (ThT binding); P10636; recombinant tau K18 P301L (four-repeat tau fragment), heparin-induced fibrillization, ThT fluorescence; Potency, µM (series often up to 57.4 µM), usual class: inhibitors; 2.1% of 270,000 active; AID 1460; also: nearly all actives have a fitted effect of over 55% in size
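Heparin-induced (20 uM) aggregation of recombinant human K18 P301L tau, 15 uM unlabeled with 0.24 uM labeled, pH 7 acetate buffer, 6 hr at 37 C with compound. Fibrils quantified by 30 uM ThT fluorescence after 1 hr ambient incubation.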
USP1 inh = USP1/UAF1 (human) deubiquitinase inhibition. 0.23% of 390,000 active. Potency, µM (titrated, usually from 57.1 µM), usual class: inhibitors. O94782. recombinant USP1/UAF1, Ub-Rhodamine cleavage fluorescence; also: nearly all actives have a fitted effect of over 60% in size
Target sequence (O94782 whole entry, looked up): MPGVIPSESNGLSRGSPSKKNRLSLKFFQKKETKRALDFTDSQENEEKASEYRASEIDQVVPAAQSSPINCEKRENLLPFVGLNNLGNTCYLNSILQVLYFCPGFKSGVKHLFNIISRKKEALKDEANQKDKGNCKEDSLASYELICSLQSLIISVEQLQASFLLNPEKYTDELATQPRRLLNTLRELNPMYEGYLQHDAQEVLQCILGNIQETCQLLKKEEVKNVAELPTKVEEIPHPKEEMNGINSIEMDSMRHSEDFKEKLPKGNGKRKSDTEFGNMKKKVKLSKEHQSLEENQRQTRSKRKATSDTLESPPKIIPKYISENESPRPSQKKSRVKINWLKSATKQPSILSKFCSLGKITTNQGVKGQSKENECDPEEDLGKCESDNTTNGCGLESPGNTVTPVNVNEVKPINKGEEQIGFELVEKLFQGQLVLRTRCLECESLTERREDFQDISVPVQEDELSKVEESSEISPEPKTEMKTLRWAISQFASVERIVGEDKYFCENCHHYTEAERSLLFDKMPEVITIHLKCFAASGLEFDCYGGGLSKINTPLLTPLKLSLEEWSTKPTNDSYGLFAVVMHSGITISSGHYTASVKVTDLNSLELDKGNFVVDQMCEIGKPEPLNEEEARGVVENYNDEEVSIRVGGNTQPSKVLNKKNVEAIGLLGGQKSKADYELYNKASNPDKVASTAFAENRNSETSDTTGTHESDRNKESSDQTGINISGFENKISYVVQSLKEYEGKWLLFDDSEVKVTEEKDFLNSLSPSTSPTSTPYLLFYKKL
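High-throughput fluorogenic screen: 1nM USP1/UAF1 complex, Ub-Rho substrate 150nM final, 50mM HEPES pH 7.8 with 0.5mM EDTA, 0.1 mg/ml BSA, 1mM TCEP and 0.01% Tween-20.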
FBPA coupling cs = inhibits coupling enzyme system, counter-screen for aldolase hits | activity change, negative = inhibition, % at 58.2 µM, hits read low | coupling enzyme system counterscreen, AmpLite Red fluorescence | 0.67% of 290,000 active; in the data active = activity change below about -30%
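Counterscreen of the coupled detection system alone, without aldolase: glyceraldehyde-3-phosphate coupling enzymes plus AmpLite Red readout. Compounds at 57.5 uM final, 10 min RT preincubation, 20 min RT reaction, fluorescence 525/598 nm.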
Numbers stand for hits; – = inactive; ? = inconclusive; · = no result shown; ! = a repeat was not active; [ ] = dose if it differs, or a comment. Unless noted, calls follow the shape of the dose curve; as a rule, active = well fitted curve in the direction sought with a large enough effect; inconclusive = small, poorly fitted or top-dose-only effect, or another doubt; inactive = no such curve, though single readings can be large; an effect the other way counts as inactive or inconclusive.

SMILES	Tau FP inhib	Tau fluor cs	Tau fibril ThT	USP1 inh	FBPA coupling cs
O=C(Nc1ccc(Br)cc1)c1cccc(S(=O)(=O)N2CCc3ccccc32)c1	?	?	–	–	·
CC1CN(c2ccccc2)NC1=O (centres undefined)	–	–	–	?	–
O=c1c(O)c(-c2ccc(O)c(O)c2)oc2cc(O)cc(O)c12	?	10µM[quencher]	13µM	?	–
O=C1NC(=O)N(c2ccc(F)cc2)C(=O)/C1=C/c1ccc(N2CCOCC2)cc1	–	–	?	–	–
Cn1cccc1/C=C1/C(=O)NC(=O)N(Cc2ccc(F)cc2)C1=O	·	·	·	–	–
CC(C)C12CN3CC(C(C)C)(CN(C1)C3c1ccccn1)C2=O (centres undefined)	–	–	–	–	·
Cc1ccc(Cl)cc1N1CCN(C(=O)C2CCN(Cc3nc(-c4ccc(Cl)cc4)oc3C)CC2)CC1	–	–	?	–	·
CCOc1cccc(=NC2CCCCC2)c2c(C)n(C)c(C)c12	–	–	13µM	–	–
O=[N+]([O-])c1ccc(NC2CCCC2)c2ccncc12	·	·	·	–	–
O=c1cc(-c2ccc(O)c(O)c2)oc2cc(O)cc(O)c12	–	?	13µM	?	–
CN1CCN(c2ccc(N)c(N3CCN(C)CC3)c2)CC1	?	?	28µM	–	-39
N#C/C(=C\c1ccc(O)c(O)c1)C(N)=S	?	?	2.2µM	·	-64
O=c1[nH]c(=S)[nH]c(O)c1N=Nc1ccc(S(=O)(=O)N2CCOCC2)cc1	–	–	?	–	–
Cc1cccc(-n2c(/C=C/c3ccccn3)nc3ccccc3c2=O)c1	·	·	·	–	–
CCN(CC)c1nc2ccccc2nc1C(=O)Nc1cccc(C(C)=O)c1	–	–	?	–	·
NS(=O)(=O)c1ccc(N=Nc2c(O)[nH]c(=S)[nH]c2=O)cc1	–	–	5.6µM	–	–
CC(C)(C)C(O)C(Cc1ccc(Cl)cc1Cl)n1cncn1 (centres undefined)	·	·	·	·	–
CS(=O)(=O)c1ncc(Cl)c(C(=O)Nc2c(C(=O)Nc3ccccc3)oc3ccccc23)n1	–	–	8.9µM	–	·
CN1CCN(c2ccc3nccnc3c2)CC1	–	–	–	–	–
CC[C@@H]1CN2CCc3cc(OC)c(OC)cc3[C@H]2C[C@@H]1C[C@@H]1NCCc2cc(O)c(OC)cc21	·	·	·	·	–
Cc1noc(C)c1C(=O)N1CCC2(CC1)Oc1ccc(F)cc1C(=O)C21CC(c2ccc(Cl)cc2)=NO1 (centres undefined)	–	–	?	–	–
c1ccc2c(c1)Nc1ccccc1S2	–	16µM[quencher]	?	?	–
CCOC(=O)c1oc2ccc(S(=O)(=O)n3nc(-c4ccc(Br)cc4)cc3N)cc2c1C	?	?	–	–	·
C/C(O)=C1\C(=O)[C@@H]2[C@H]3c4c[nH]c5cccc(c45)C[C@H]3C(C)(C)N2C1=O	–	–	?	·	·
COc1cc2c(cc1O)[C@H]1Cc3ccc(OC)c(O)c3CN1CC2	·	·	·	·	-38
SMILES	Tau FP inhib	Tau fluor cs	Tau fibril ThT	USP1 inh	FBPA coupling cs
CC(=O)c1ccc(N2CCN(S(=O)(=O)c3cc(-c4onc(C)c4C)ccc3C)CC2)cc1	–	–	–	?	·
C=CCN1CC[C@@]23c4c5ccc(O)c4O[C@H]2/C(=N\N=C2/CC[C@@]4(O)[C@H]6Cc7ccc(O)c8c7[C@@]4(CCN6CC=C)[C@@H]2O8)CC[C@]3(O)[C@@H]1C5	–	–	–	·	–
O=C1NC(=O)N(c2ccccc2)C(=O)/C1=C\c1ccc([N+](=O)[O-])s1	?	?	·	18µM	–
CC1=NN(c2ccccc2)C(=O)C1/C=C1\C(=O)NC(=O)N(c2ccc(C)c(C)c2)C1=O (centres undefined)	–	–	11µM	–	–
O=C1Nc2ccccc2Sc2ccccc21	–	–	–	–	–
CCOc1ccc(Cc2c(O)[nH]c(=O)[nH]c2=O)cc1	25µM	–	28µM	–	–
COc1ccc(CN2C(=O)NC(=O)/C(=C/c3ccc([N+](=O)[O-])s3)C2=O)cc1	25µM	?	7.9µM	35µM	–
C#Cc1cccc2c1c(C(=O)c1ccc(Cn3c(C)nc4cnccc43)c(F)c1)cn2C(=O)N(C)C	·	·	·	·	–
CCN(CC)C(=O)c1ccc2c(c1)C1C=CCC1C(C(=O)O)N2 (centres undefined)	·	·	·	25µM	–
CCc1c(C(=O)OC)ncc2[nH]c3cc(OC)c(OC)cc3c12	–	16µM[quencher]	?	·	·
CC1=NN(c2ccccc2)C(=O)C1/C=C1\C(=O)NC(=O)N(c2cc(C)cc(C)c2)C1=O (centres undefined)	–	–	–	–	–
COc1ccc(OCC(=O)N2CCN(C(C)C)CC2)cc1	–	–	–	–	–
CCCCn1c(NC(=O)c2ccc(Br)o2)c(C(=O)OCC)c2nc3ccccc3nc21	?	–	?	25µM	-44
O=C1NC(=O)C(=Cc2ccc(-c3cc(Cl)ccc3[N+](=O)[O-])o2)C(=O)N1	–	–	7.9µM	–	–
C[C@H](N)[C@H](O)c1ccc(O)c(O)c1	·	·	·	·	-34
COc1cccc(-c2nnc3n(Cc4ccccc4Cl)c(=O)c4ccccc4n23)c1O	–	–	?	–	·
COc1cccc(N=Nc2c(O)[nH]c(=S)[nH]c2=O)c1	–	–	7.1µM	–	–
C[C@H]1C[C@H](C)C(=O)[C@@H]([C@H](O)CC2CC(=O)NC(=O)C2)C1	–	–	–	·	–
Cn1c(NN=O)nc2ccccc21	–	?	18µM	–	–
C[C@H](NC(=O)[C@@H](N)Cc1ccc(O)cc1)C(=O)NCC(=O)N(C)[C@@H](Cc1ccccc1)C(=O)N[C@H](CO)CCS(C)=O (some centres undefined)	–	–	–	·	·
Cc1cccc(N2C(=O)NC(=O)/C(=C\c3ccc4c(c3)CCCN4Cc3ccccc3)C2=O)c1	–	–	?	–	–
COc1ccc(N2C(=O)NC(=O)/C(=C\c3ccccc3[N+](=O)[O-])C2=O)cc1	–	–	?	–	–
O=C1OC(c2cc(I)c(O)c(I)c2)(c2cc(I)c(O)c(I)c2)c2ccccc21	?	7.1µM[quencher]	13µM	·	–
COc1ccc2c(c1O)-c1cc(O)cc3c1[C@@H](C2)N(C)CC3	–	–	–	·	·
N=C(N)c1c(O)n(C2CCCCC2)c(=O)n(C2CCCCC2)c1=O	28µM	?	–	–	–
CC(C)(O)C1O[C@H]2CC[C@@]3(C)[C@@](O)(CC[C@H]4Cc5c([nH]c6ccccc56)[C@@]43C)C2=CC1=O (some centres undefined)	?	16µM[quencher]	?	·	·
Cc1cccc(-n2c(/C=C/c3c[nH]c4ccccc34)nc3ccccc3c2=O)c1	–	4µM[quencher]	?	?	·
S=c1[nH]nc(Cn2c(-c3ccccn3)nc3ccccc32)n1-c1ccc2c(c1)OCCO2	–	–	?	–	–
O=C(O)C1Sc2[nH]c(=O)sc2C2c3cc(Cl)ccc3OC(=O)C12 (centres undefined)	–	?	22µM	–	–
